Measured values from PubChem BioAssay (Tox21).
Values joined by “and” are separate entries in the source; they are usually repeats but may differ in a detail not shown here. Equal values may be shown once. Results filed as inconclusive are left out. More than one record can exist for a structure, and the calls need not agree. Active and inactive are the calls of the source. Unless noted, calls come from the whole dose curve; as a rule, active = well fitted curve in the direction sought with a large enough effect in the repeat runs; inconclusive = weak or mixed curves; inactive = no such curve, though single readings can be large; an effect the other way counts as inactive or inconclusive.

Tests used:
[1] = A CellTox Green Cytotoxicity Assay to monitor cytotoxicity in HEK293 cells - 32 hour (AID 1224881); note: nearly all actives have a fitted effect of over 40% in size; note: potency is the fitted concentration of half-maximal effect
Method in brief: (§1)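 Fluorescence from a DNA-binding dye excluded by viable cells was measured repeatedly in the same HEK293 wells (600 cells/well) during continuous compound exposure at 37 C. Each assay gives one read point: 0, 8, 16, 24, 32 or 40 h.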

[2] = A CellTox Green Cytotoxicity Assay to monitor cytotoxicity in HepG2 cells - 0 hour (AID 1224882); note: nearly all actives have a fitted effect of over 35% in size; note: potency is the fitted concentration of half-maximal effect; for Cytotoxicity: % is set by controls: 0 for no effect and ±100 for the full control effect
Method in brief: (§2)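 Real-time cytotoxicity: fluorescence of a cell-impermeant cyanine dye binding DNA of dead HepG2 cells, measured repeatedly (0–40 h) during compound exposure at 37 C. Cells seeded 600/well with reagent, dosed after 5 h.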

[3] = A CellTox Green Cytotoxicity Assay to monitor cytotoxicity in HepG2 cells - 32 hour (AID 1224883); note: nearly all actives have a fitted effect of over 50% in size; note: potency is the fitted concentration of half-maximal effect
Method in brief: as §2

[4] = qHTS RealTime-Glo MT Cell Viability Assay in HepG2 cells - 16 hour (AID 1224885); note: nearly all actives have a fitted effect of over 50% in size; note: potency is the fitted concentration of half-maximal effect
Method in brief: (§3)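 qHTS, HepG2, 600 cells/well, RealTime-Glo (NanoLuc + prosubstrate) added with cells; 5 h preincubation; DMSO compound addition; 37 C; luminescence at 0/8/16/24/32/40 h.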

[5] = qHTS RealTime-Glo MT Cell Viability Assay in HEK293 cells - 24 hour (AID 1224886); note: nearly all actives have a fitted effect of over 50% in size; note: potency is the fitted concentration of half-maximal effect; for activity change, negative = cytotoxicity: top concentration of the series differs between compounds; % is set by controls: 0 for no effect and ±100 for the full control effect
Method in brief: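 Assay medium contained NanoLuc luciferase plus cell-permeant prosubstrate, added with HEK293 cells at 600 cells/well. After 5 h at 37 C/5% CO2 compounds were added; plates stayed at 37 C for 40 h with serial luminescence reads.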

[6] = qHTS RealTime-Glo MT Cell Viability Assay in HEK293 cells - 8 hour (AID 1224887); note: nearly all actives have a fitted effect of over 50% in size; note: potency is the fitted concentration of half-maximal effect; for activity change, negative = cytotoxicity: top concentration of the series differs between compounds; % is set by controls: 0 for no effect and ±100 for the full control effect
Method in brief: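 Luminescence, which tracks viable cell number through reduction of the prosubstrate to a NanoLuc substrate, was read over continuous 37 C culture. Cells (600/well) were premixed with reagent and rested 5 h before 23 nL of compound in DMSO was pinned.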

[7] = qHTS RealTime-Glo MT Cell Viability Assay in HepG2 cells - 0 hour (AID 1224889); note: nearly all actives have a fitted effect of over 50% in size; note: potency is the fitted concentration of half-maximal effect
Method in brief: as §3

[8] = A CellTox Green Cytotoxicity Assay to monitor cytotoxicity in HepG2 cells - 8 hour (AID 1224890); note: nearly all actives have a fitted effect of over 45% in size; note: potency is the fitted concentration of half-maximal effect
Method in brief: as §2

[9] = qHTS assay to identify small molecule antagonists of the estrogen receptor alpha (ER-alpha) signaling pathway using the BG1 cell line in the presence of 0.1 nM 17-beta-estradiol - cell viability counter screen (AID 1259241); note: % is set by controls: 0 for no effect and ±100 for the full control effect; nearly all actives have a fitted effect of over 40% in size
Method in brief: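 Measures cytotoxicity alongside the ER-alpha antagonist readout: VM7Luc4E2 cells, charcoal-stripped serum, 0.1 nM 17beta-estradiol final, 22 hr compound incubation at 37C, CellTiter-Fluor fluorescence.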

[10] = qHTS assay to identify small molecule antagonists of the androgen receptor (AR) signaling pathway using the MDA cell line in the presence of 0.5 nM R1881 - cell viability counter screen (AID 1259242); note: nearly all actives have a fitted effect of over 45% in size; note: potency is the fitted concentration of half-maximal effect
Method in brief: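 Live-cell protease activity was measured by CellTiter-Fluor fluorescence after 30 min. Before that, MDA-kb2 MMTV-luciferase cells had 16 hr at 37C without CO2, exposed to test compounds and 0.5 nM R1881 final.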

[11] = qHTS assay to identify small molecule HDAC inhibitors (AID 1259364); note: top concentration of the series differs between compounds; % is set by controls: 0 for no effect and ±100 for the full control effect; nearly all actives have a fitted effect of over 45% in size
Method in brief: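 Luminescence read after 30 min room-temperature HDAC-Glo incubation measures cellular class I/II HDAC activity. Compounds were applied for 2 hr at 37 C to HCT-116 wild-type cells seeded the day before.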

[12] = qHTS assay to identify small molecule HDAC inhibitors - cell viability counter screen (AID 1259365)
Method in brief: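 Following a 2hr exposure of overnight-plated wild-type HCT-116 cells to DMSO-delivered compounds, CellTiter-Glo was added and luminescence recorded after 30min at room temperature.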

[13] = qHTS assay to identify small molecule agonists of the sonic hedgehog signaling (Shh) pathway - cell viability counter screen (AID 1259366); note: nearly all actives have a fitted effect of over 50% in size; note: potency is the fitted concentration of half-maximal effect
Method in brief: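 After a 4hr attachment at 37C, NIH/3T3 cells bearing an integrated Gli1-driven luciferase reporter were dosed with compounds. Treatment lasted 24hr, with the final hour including CellTiter-Fluor for a fluorescence viability measurement.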

[14] = qHTS assay to identify small molecule antagonists of the sonic hedgehog signaling (Shh) pathway - cell viability counter screen (AID 1259367); note: nearly all actives have a fitted effect of over 55% in size; note: potency is the fitted concentration of half-maximal effect
Method in brief: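 Cytotoxicity was assessed in parallel with Shh reporter activity by measuring live-cell protease fluorescence (CellTiter-Fluor) in NIH/3T3 cells stably carrying Gli1-Luc, treated with compound under conditioned medium stimulation for 23 hr plus 1 hr reagent incubation.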

[15] = qHTS assay to identify small molecule agonists of the sonic hedgehog signaling (Shh) pathway (AID 1259368; calls by dose curve;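 note: NIH/3T3-derived 3T3Gli1-Luc cells carrying a stable Gli1-driven firefly luciferase reporter; series mostly up to about 92 µM; % is set by controls: 0 for no effect and ±100 for the full control effect; nearly all actives have a fitted effect of over 15% in size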)
Method in brief: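 Luminescence was read after 30 min at room temperature with luciferase reagent. Before that, 3T3Gli1-Luc cells (NIH/3T3 clone, stable Gli1-Luc reporter; 2,000/well) were exposed to compounds for 24 hr at 37C, 5% CO2, compounds being added 4 hr post-plating.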

[16] = A CellTox Green Cytotoxicity Assay to monitor cytotoxicity in HEK293 cells - 8 hour (AID 1224884); note: nearly all actives have a fitted effect of over 35% in size; note: potency is the fitted concentration of half-maximal effect
Method in brief: as §1

[17] = A CellTox Green Cytotoxicity Assay to monitor cytotoxicity in HEK293 cells - 16 hour (AID 1224888); note: nearly all actives have a fitted effect of over 35% in size; note: potency is the fitted concentration of half-maximal effect
Method in brief: as §1

[18] = target: Estrogen receptor (Homo sapiens) (UniProt P03372); assay: qHTS assay to identify small molecule antagonists of the estrogen receptor alpha (ER-alpha) signaling pathway using the BG1 cell line in the presence of 0.1 nM 17-beta-estradiol (AID 1259244); note: nearly all actives have a fitted effect of over 50% in size; note: potency is the fitted concentration of half-maximal effect
Sequence of Estrogen receptor (Homo sapiens) (P03372 whole entry, looked up): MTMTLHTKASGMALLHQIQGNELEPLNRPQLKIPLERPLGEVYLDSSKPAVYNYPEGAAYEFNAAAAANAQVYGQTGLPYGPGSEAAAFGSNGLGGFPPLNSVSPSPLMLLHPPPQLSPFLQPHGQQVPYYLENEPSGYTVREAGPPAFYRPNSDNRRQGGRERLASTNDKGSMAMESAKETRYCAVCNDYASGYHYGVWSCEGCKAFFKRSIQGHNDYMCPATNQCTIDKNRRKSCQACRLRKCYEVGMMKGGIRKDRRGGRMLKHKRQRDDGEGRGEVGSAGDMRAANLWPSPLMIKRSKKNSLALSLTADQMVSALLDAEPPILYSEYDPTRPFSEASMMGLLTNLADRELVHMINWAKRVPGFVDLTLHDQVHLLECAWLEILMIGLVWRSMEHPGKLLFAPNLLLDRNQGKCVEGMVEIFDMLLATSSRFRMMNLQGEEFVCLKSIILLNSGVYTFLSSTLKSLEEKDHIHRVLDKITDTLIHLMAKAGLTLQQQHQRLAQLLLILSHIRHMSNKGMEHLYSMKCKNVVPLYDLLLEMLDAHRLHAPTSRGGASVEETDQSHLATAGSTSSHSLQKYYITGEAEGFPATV
Method in brief: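 Luciferase luminescence (ONE-Glo, 30 min at room temperature) was read after 22 hr at 37C exposure to compounds plus 17beta-estradiol at 0.1 nM final. Cells were VM7Luc4E2 with endogenous ER-alpha and an ERE-driven luciferase, pre-cultured 5 days in hormone-depleted medium.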

[19] = target: Androgen receptor (Homo sapiens) (UniProt P10275); assay: qHTS assay to identify small molecule antagonists of the androgen receptor (AR) signaling pathway using the MDA cell line in the presence of 0.5 nM R1881 (AID 1259243)
Sequence of Androgen receptor (Homo sapiens) (P10275 whole entry, looked up): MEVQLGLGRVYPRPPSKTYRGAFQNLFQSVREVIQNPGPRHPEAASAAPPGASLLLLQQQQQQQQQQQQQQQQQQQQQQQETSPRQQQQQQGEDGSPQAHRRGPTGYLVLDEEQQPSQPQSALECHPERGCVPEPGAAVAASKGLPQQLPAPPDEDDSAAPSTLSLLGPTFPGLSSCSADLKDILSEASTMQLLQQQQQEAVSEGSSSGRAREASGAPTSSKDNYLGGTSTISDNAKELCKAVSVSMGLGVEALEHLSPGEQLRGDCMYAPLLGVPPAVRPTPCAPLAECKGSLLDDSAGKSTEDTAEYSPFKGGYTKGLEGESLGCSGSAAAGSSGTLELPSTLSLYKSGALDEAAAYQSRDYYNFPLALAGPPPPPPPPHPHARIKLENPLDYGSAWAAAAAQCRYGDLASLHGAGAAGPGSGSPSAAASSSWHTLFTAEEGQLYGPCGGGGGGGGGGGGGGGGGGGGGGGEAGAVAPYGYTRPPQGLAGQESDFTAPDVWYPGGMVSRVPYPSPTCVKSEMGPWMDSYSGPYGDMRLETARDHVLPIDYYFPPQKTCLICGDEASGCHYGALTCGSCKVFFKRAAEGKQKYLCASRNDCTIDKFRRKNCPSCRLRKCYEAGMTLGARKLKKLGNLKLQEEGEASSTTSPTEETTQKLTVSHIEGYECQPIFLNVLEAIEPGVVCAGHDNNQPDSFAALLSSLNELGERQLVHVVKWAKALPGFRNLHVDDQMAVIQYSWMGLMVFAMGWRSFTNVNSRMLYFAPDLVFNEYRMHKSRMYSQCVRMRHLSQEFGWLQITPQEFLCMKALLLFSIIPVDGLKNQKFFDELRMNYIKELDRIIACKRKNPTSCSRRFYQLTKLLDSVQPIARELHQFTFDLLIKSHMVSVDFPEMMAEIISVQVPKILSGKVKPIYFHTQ
Method in brief: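 Luminescent reporter readout (ONE-Glo, 30 min, room temperature) after 16 hr co-treatment of MDA-kb2 cells with test compounds and 0.5 nM R1881 final, at 37C without CO2. The MMTV-driven luciferase responds to both AR and GR.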

[20] = qHTS assay to identify small molecule phospholipidosis (PLD) inducers (AID 1259344; active = well fitted curve in the direction sought with a large enough effect; an effect the other way counts as inactive or inconclusive; note: % is set by controls: 0 for no effect and ±100 for the full control effect)
Method in brief: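 Cells (HepG2, 900 per well) attach for 4 h, receive LipidTOX Red and compound together, incubate 24 h at 37 C, are fixed 30 min with paraformaldehyde/Hoechst, then imaged at one site per well.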

Brc1cccc(-c2ccccc2)c1
inactive: Potency [2] | Potency [3] | Potency [4] | Potency [5] | Potency [6] | Potency [7] | Potency [8] | Potency [9] | Potency [10] | Potency [11] | Potency [12] | Potency [13] | Potency [14] | Potency [15]
active: Potency [1] 49.3 µM

CC(=O)[O-].CC(=O)[O-].O.O.O.[Pb+2]
inactive: Potency [1] | Potency [2] | Potency [3] | Potency [16] | Potency [4] | Potency [6] | Potency [17] | Potency [7] | Potency [9] | Potency [10] | Potency [11] | Potency [12] | Potency [13] | Potency [14] | Potency [15]

CC(C)N(C(=O)SC/C(Cl)=C/Cl)C(C)C
active: Potency [1] 39.2 µM
inactive: Potency [2] | Potency [3] | Potency [16] | Potency [4] | Potency [17] | Potency [7] | Potency [8] | Potency [9] | Potency [10] | Potency [18] | Potency [11] | Potency [12] | Potency [13] | Potency [14] | Potency [15]

O=[N+]([O-])[O-].[Tl+]
inactive: Potency [1] | Potency [2] | Potency [3] | Potency [4] | Potency [5] | Potency [6] | Potency [17] | Potency [7] | Potency [8] | Potency [9] | Potency [10] | Potency [11] | Potency [12] | Potency [13] | Potency [14] | Potency [15]

CC(C)[C@@H](Nc1ccc(C(F)(F)F)cc1Cl)C(=O)OC(C#N)c1cccc(Oc2ccccc2)c1 (some centres not stated)
inactive: Potency [1] | Potency [2] | Potency [3] | Potency [4] | Potency [5] | Potency [17] | Potency [7] | Potency [8] | Potency [9] | Potency [10] | Potency [11] | Potency [12] | Potency [13] | Potency [14] | Potency [15]

C=Cc1cccc(CCl)c1
inactive: Potency [1] | Potency [2] | Potency [3] | Potency [4] | Potency [5] | Potency [6] | Potency [7] | Potency [8] | Potency [9] | Potency [10] | Potency [11] | Potency [12] | Potency [13] | Potency [14] | Potency [15]

[Cl-].[Cl-].[Cl-].[Yb+3]
inactive: Potency [1] | Potency [2] | Potency [3] | Potency [4] | Potency [5] | Potency [6] | Potency [17] | Potency [7] | Potency [8] | Potency [9] | Potency [10] | Potency [11] | Potency [12] | Potency [15]

O=C1C(Cl)=C(Cl)C(=O)C(Cl)=C1Cl
active: Potency [1] 21.8 µM and 21.9 µM | Potency [3] 21.8 µM and 19.5 µM | Potency [5] 24.5 µM and 21.9 µM | Potency [6] 21.8 µM | Potency [7] 9.74 µM and 12.3 µM | Potency [8] 21.9 µM | Potency [10] 48.4 µM | Potency [13] 24.2 µM and 24.3 µM | Potency [14] 60.9 µM and 24.3 µM
inactive: Potency [2] | Potency [16] | Potency [17] | Potency [9] | Potency [18] | Potency [11] | Potency [12] | Potency [15]

CO/N=C(\C(=O)OC)c1ccccc1CO/N=C(\C)c1cccc(C(F)(F)F)c1
inactive: Potency [1] | Potency [2] | Potency [3] | Potency [16] | Potency [4] | Potency [17] | Potency [7] | Potency [8] | Potency [11] | Potency [12] | Potency [13] | Potency [14] | Potency [15]

CCOP(=O)(OCC)Oc1cc(C)nc(C(C)C)n1
inactive: Potency [1] | Potency [2] | Potency [3] | Potency [16] | Potency [4] | Potency [6] | Potency [17] | Potency [7] | Potency [9] | Potency [10] | Potency [11] | Potency [12] | Potency [13] | Potency [14] | Potency [15]

C[C@@H]1CC2=CC(=O)CC[C@@H]2[C@H]2CC[C@@]3(C)[C@@H](CC[C@]3(C)O)[C@@H]21
inactive: Potency [1] | Potency [2] | Potency [3] | Potency [16] | Potency [4] | Potency [6] | Potency [17] | Potency [7] | Potency [9] | Potency [10] | Potency [12] | Potency [13] | Potency [14] | Potency [15]

Nc1nc(N)c(N)c(N)n1
active: Potency [1] 49.2 µM | Potency [2] 49.2 µM | Potency [3] 55.2 µM | Potency [16] 49.2 µM | Potency [17] 55.2 µM | Potency [8] 49.2 µM
inactive: Potency [4] | Potency [6] | Potency [7] | Potency [9] | Potency [10] | Potency [11] | Potency [12] | Potency [15]

COP(=S)(OC)Oc1nc(Cl)c(Cl)cc1Cl
inactive: Potency [1] | Potency [2] | Potency [3] | Potency [16] | Potency [4] | Potency [17] | Potency [7] | Potency [8] | Potency [9] | Potency [10] | Potency [12] | Potency [13] | Potency [14] | Potency [15]

CCC[CH2][Sn]([CH2]CCC)([CH2]CCC)[O][Sn]([CH2]CCC)([CH2]CCC)[CH2]CCC
active: Potency [1] 0.339 µM | Potency [3] 0.537 µM | Potency [4] 0.676 µM | Potency [5] 191 nM | Potency [6] 0.269 µM | Potency [17] 1.7 µM | Potency [8] 0.676 µM | Potency [10] 0.533 µM | Potency [19] 0.189 µM | Potency [18] 0.377 µM | Potency [13] 212 nM | Potency [14] 377 nM
inactive: cytotoxicity [2] 5.3% [at 6.97 µM] | activity change, negative = cytotoxicity [7] 23.4% [at 6.97 µM] | activity change, negative = cytotoxicity [9] -23.5% [at 8.39 µM] | activity change, negative = inhibition [11] 2.24% [at 8.39 µM] | activity change [15] -10.2% [at 8.39 µM, stronger effect = higher value]

C[C@]12C/C(=C/O)C(=O)C[C@@H]1CC[C@@H]1[C@@H]2CC[C@@]2(C)[C@H]1CC[C@]2(C)O
44.1 µM (active) and inactive: Potency [1]
active: Potency [13] 55 µM and 21.1 µM | Potency [14] 61700 nM
inactive: Potency [2] | Potency [16] | Potency [4] | Potency [6] | Potency [17] | Potency [7] | Potency [8] | Potency [9] | Potency [10] | Potency [18] | outcome [20] | Potency [11] | Potency [12] | Potency [15]

ClC(Cl)C(Cl)(Cl)Cl
inactive: Potency [1] | Potency [2] | Potency [16] | Potency [4] | Potency [5] | Potency [6] | Potency [17] | Potency [7] | Potency [8] | Potency [9] | Potency [10] | Potency [12] | Potency [13] | Potency [14] | Potency [15]

c1ccc2nc(N3CCNCC3)ccc2c1
inactive: Potency [1] | Potency [2] | Potency [16] | Potency [4] | Potency [5] | Potency [6] | Potency [17] | Potency [7] | Potency [8] | Potency [9] | Potency [10] | outcome [20] | Potency [12] | Potency [14] | Potency [15]
